An excerpt weighted towards active compounds, which were near 1.3% of everything screened.
RE007 growth inh = less growth of the S. pombe RE007 Vpr strain. Potency, µM (series often up to 92.2 µM), without a hit: at the highest dose activity change, negative = less growth, hits mostly inhibitors. actives 0.21% (n = 360,000). S. pombe RE007 Vpr strain, BacTiter-Glo ATP luminescence, 24 h; active = well fitted falling curve with a large enough effect; inconclusive = small, poorly fitted or top-dose-only effect; inactive = no such curve, though single readings can be large or run the other way; note: nearly all actives have a fitted effect of over 50% in size
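Fission yeast RE007 carrying one integrated HIV-1 vpr copy, seeded at OD 0.01 in PMG+AL medium with 23 nL pinned compound. Grown 24 h at 30 degrees; viability read by BacTiter-Glo luminescence after 5 min.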
LmPK inhibitor = blocks Leishmania mexicana pyruvate kinase activity. Q27686. purified LmPK, Kinase-Glo ATP luminescence, 1 h. Potency, µM (highest dose often 57.5 µM), for the others: at the top dose activity change, negative = inhibition, hits mostly inhibitors. actives 0.37% (n = 290,000)
Target sequence (Q27686 whole entry, looked up): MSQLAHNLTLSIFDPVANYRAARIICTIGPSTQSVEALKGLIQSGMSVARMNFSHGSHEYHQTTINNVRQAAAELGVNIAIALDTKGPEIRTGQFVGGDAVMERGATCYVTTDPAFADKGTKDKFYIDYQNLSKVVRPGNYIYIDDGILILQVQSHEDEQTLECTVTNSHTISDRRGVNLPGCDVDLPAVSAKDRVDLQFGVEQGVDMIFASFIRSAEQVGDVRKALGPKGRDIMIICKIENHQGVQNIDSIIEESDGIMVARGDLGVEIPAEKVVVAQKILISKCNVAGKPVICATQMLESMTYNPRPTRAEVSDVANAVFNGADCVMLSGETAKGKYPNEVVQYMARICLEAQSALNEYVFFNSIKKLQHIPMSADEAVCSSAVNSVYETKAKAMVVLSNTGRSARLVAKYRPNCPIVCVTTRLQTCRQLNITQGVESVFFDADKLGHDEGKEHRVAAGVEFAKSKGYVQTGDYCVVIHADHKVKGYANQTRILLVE
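qHTS format; LmPK 0.1 nM; substrates PEP 0.5 mM and ADP 0.1 mM. One-hour room-temperature incubation, then coupled luciferase luminescence; 0.5 nM enzyme wells mark activation.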
AMA1 RON2 block = disrupts binding of P. falciparum AMA1 to RON2; Potency, µM (doses to about 58.2 µM), for inactives: at the top dose activity change, negative = inhibition, most hits filed as inhibitors; actives 0.2% (n = 360,000); AlphaScreen AMA1-biotinylated RON2 peptide binding;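 note: 0% = vehicle wells and -100% = peptide control; nearly all actives have a fitted effect of over 45% in size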
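AMA1 (3D7) with his tag at 25 nM final met compounds first, then biotinylated RON2 peptide at 25 nM; detection used donor plus acceptor beads, 10 µg/mL apiece, read by AlphaScreen after 30 min at room temperature.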
VACV mCherry inh = vaccinia inhibition (mCherry reporter); Vaccinia virus mCherry reporter infection, fluorescence; Potency, µM (highest dose often 36.5 µM), for the others: at the highest dose activity change, negative = inhibition, hits mostly inhibitors; actives 0.63% (n = 310,000); AID 720579; calls by dose curve; tested in A549 cells; note: nearly all actives have a fitted effect of over 35% in size
VACV Venus inh = inhibitors of vaccinia virus (Venus reporter) | Vaccinia virus Venus reporter expression, fluorescence | Potency, µM (top dose mostly 36.5 µM), without a hit: top-dose activity change, negative = inhibition, most hits filed as inhibitors | actives 0.46% (n = 330,000) | AID 720580; calls by dose curve; tested in A549 cells; note: nearly all actives have a fitted effect of over 30% in size
TbPYK inhibitor = blocks Trypanosoma brucei pyruvate kinase; TbPYK enzyme, Kinase-Glo Plus ATP luminescence, 45 min; AID 624173; Potency, µM (titrated, usually from 76.8 µM), for inactives: at the highest dose activity, negative = inhibition, most hits filed as inhibitors; Q57TT1; actives 0.12% (n = 410,000); note: nearly all actives have a fitted effect of over 50% in size
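TbPYK + substrate in 50 mM TEA pH 7.2, 100 mM KCl, 10 mM MgCl2, 0.05% BSA, 0.01% Tween-20; cpd pinned; ADP 130 uM final; 45 min RT; Kinase-Glo Plus 10 min; luminescence endpoint.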
Starred values were filed as active, the others as inactive; i = inactive; u = inconclusive; x = no result shown; ! = a repeat was not active; [ ] = another dose, or the depositor's remark. Unless noted, calls come from the whole dose curve; as a rule, active = well fitted curve in the direction sought with a large enough effect; inconclusive = small, poorly fitted or top-dose-only effect, or another doubt; inactive = no such curve, though single readings can be large; an effect the other way counts as inactive or inconclusive. Unless noted, % is set by controls: 0 for no effect and ±100 for the full control effect; potency is the fitted concentration of half-maximal effect.

SMILES	RE007 growth inh	LmPK inhibitor	AMA1 RON2 block	VACV mCherry inh	VACV Venus inh	TbPYK inhibitor
O=C(NC1c2ccccc2-c2ccccc21)N1CCOCC1	0%	0%	3%	11µM*	10µM*	-3%
Cc1ccc(NC(=O)c2cc(NC(=O)c3ccco3)ccc2N2CCOCC2)cc1	-3%	-2%	-2%	x	x	0%
Cc1cccc(CNCCn2cc(C(=O)Nc3ccccc3)nn2)c1	x	x	x	-15%	-16%	x
Cc1cc(N=Nc2ccccc2C)ccc1N	u	x	11µM*	u	-23%	-2%
CCN1/C(=C\C=C\C2=[N+](CC)c3ccccc3C2(C)C)C(C)(C)c2ccccc21	u	10µM*	14µM*	x	x	u
Cn1c(=O)c(C(=O)NNC(=O)c2ccccc2Cl)c(O)c2ccccc21	-25%	-1%	77%	u	-14%	-22%
CCN1CCN(Cc2ccc(NC(=O)c3ccc(C)c(NC(=O)c4cc(-c5ccc(Br)cc5)n[nH]4)c3)cc2C(F)(F)F)CC1	-11%	2%	0%	-26%	10µM*	4%
C#CCOCCOCCOCCNc1nc(N2CCN(C(=O)CCCCCCCCCCNC(=O)[C@@H](CCSC)n3cc(CCO)nn3)CC2)nc(N2CCN(C(=O)CCCCCCCCCCNC(=O)[C@H](CCCN=C(N)N)n3cc(C[C@@H](C)CC)nn3)CC2)n1	-2%	x	u	u	10µM*	2%
C=C(Br)COC(c1ccco1)[C@H](Cc1ccccc1)NC(=O)OC(C)(C)C (some centres undefined)	x	x	x	-9%	-23%	x
CCCCCc1ccc(OCCC[n+]2ccccc2)c(CCCCC)c1	-21%	-4%	-1%	10µM*	10µM*	7%
CCOc1ccc(C(=O)Nc2cnn(Cc3ccc(Cl)c(Cl)c3)c2)cc1	15%	6%	3%	x	x	-4%
O=C(Nc1ccccc1)c1ccc(Nc2c([N+](=O)[O-])cc([N+](=O)[O-])c3ccccc23)cc1	-4%	2%	-26%	u	u	-10%
Cc1ccc(-n2nnc(-c3nccn3C)n2)cc1	u	14µM*	-1%	-15%	-15%	u
COc1ccc(OC)c(N=c2ssnc2Cl)c1	u	-22%	-3%	-11%	-7%	28µM*
CN1CCCc2cc(/C=C/c3ccnc4ccccc34)ccc21	x	x	x	-10%	33%	x
CN(C(=O)c1cccc(NC(=O)Cc2ccc(NC(=O)C3CCCN(C(=O)CCc4ccccc4)C3)cc2)c1)C1CC1 (centres undefined)	-2%	x	2%	u	-7%	-3%
CC(C)(CNC(=O)C1CCN(S(=O)(=O)c2cc([N+](=O)[O-])ccc2Cl)CC1)N1CCOCC1	2%	x	9%	14µM*	u	-4%
CCN(Cc1ccncc1)Cc1ccc2c(c1)CN(C(=O)c1ccc(OC)cc1)CCO2	x	x	x	-11%	2%	x
O=C(NCC1Cc2cccc(-c3cccnc3)c2O1)c1cc(-c2ccccc2)n[nH]1 (centres undefined)	x	x	x	i	-16%	x
Cc1ccc(C(=O)N2CCCCC2)cc1NC1=C(Cl)C(=O)N(Cc2ccccc2)C1=O	2%	x	-2%	x	x	-12%
N/C(=N/OC(=O)c1ccccc1F)c1nonc1N	10%	14µM*	5%	i	-10%	u
CCn1nc(-c2cccs2)nc2c(=O)n(C)c(=O)nc1-2	u	-13%	0%	x	0.79µM*	-5%
Nc1ccc(-c2cnc(N)c(C(=O)c3cccnc3)n2)cn1	4%	x	-6%	u	10µM*	-5%
COc1cccc(CN2C(=O)NC(C)(C3CCN(Cc4cc(F)cc(F)c4)CC3)C2=O)c1OC (centres undefined)	x	x	x	i	-16%	x
O=C(CCS(=O)(=O)c1ccc(Br)cc1)Nc1cc(F)ccc1F	0%	1%	-4%	11µM*	u	-8%
SMILES	RE007 growth inh	LmPK inhibitor	AMA1 RON2 block	VACV mCherry inh	VACV Venus inh	TbPYK inhibitor
Oc1ccc(/C=N/n2c(-c3ccco3)csc2=Nc2cccnc2)c(O)c1	-9%	-5%	46%	10µM*	10µM*	-11%
COc1ccccc1CNc1ncnc2nc[nH]c12	3%	-2%	1%	3.5µM*!	u	0%
Cn1c(=O)c(C(=O)NNC(=O)c2cccc(Cl)c2)c(O)c2ccccc21	13µM*	2%	32%	u	-10%	0%
CCC1=C(CC2NCCc3ccccc32)CC2c3cc(OC)c(OC)cc3CCN2C1 (centres undefined)	1%	x	-25%	3.5µM*	3.5µM*	4%
O=C(O)c1ccc(N/N=C/c2ccc3nccnc3c2)cc1	u	16µM*	4%	x	x	u
CC1(C)OC(=O)C2(Cc3ccccc3N3CCC(c4ccccc4)CC32)C(=O)O1 (centres undefined)	x	x	x	14%	-7%	x
CCC(=O)Nc1sc2c(c1C(N)=O)CCN(C(C)=O)C2	16%	2%	-10%	-23%	-8%	-2%
CCN(CC)c1ccc(Nc2nc(-c3cccnc3)cs2)cc1	29%	-2%	28µM*	-24%	-23%	6%
CCOc1ccc(-n2c(C)cc(/C=N/Nc3nc(C)cc(=O)[nH]3)c2C)cc1	3%	-1%	53%	-10%	-6%	-3%
CCOC(=O)/C=C1/N(C)c2ccccc2C1(C)C	-4%	-2%	8%	i	-14%	0%
O=C1CCC(c2ccccc2)c2ccccc21 (centres undefined)	7%	x	3%	x	x	4%
COc1nc(Nc2ccc(O)cc2)nc(OC(C(F)(F)F)C(F)(F)F)n1	9%	1%	0%	x	x	-6%
Cc1ccc(Cl)cc1-c1ccc(C=Nc2ccc(N3CCOCC3)cc2)o1	-14%	0%	11µM*	7%	1%	-7%
CC(C)Oc1ccc(C(=O)NC2CCCCC2)cc1	-3%	-11%	29%	x	-18%	-4%
COc1ccc2nc(Nc3nc(CSc4nc5ccccc5[nH]4)cc(=O)[nH]3)nc(C)c2c1	22%	0%	-6%	u	u	-6%
O=C(CSc1nnc(-c2ccc(S(=O)(=O)N3CCCC3)cc2)o1)NCC1CCCO1 (centres undefined)	1%	-2%	-8%	4µM*	4.5µM*	4%
COc1ccccc1CN1CCOc2ccc(CN3CCC(Oc4cccnc4)CC3)cc2C1	x	x	x	-20%	2%	x
Fc1ccccc1-c1nc(-c2ccccc2)no1	u	11µM*	4%	-11%	-2%	-12%
C[C@@H]1CN(Cc2ccc3c(c2)CN(Cc2cccc4c2OCO4)CCO3)C[C@H](C)O1	x	x	x	-14%	0%	x
Cc1ccc(-n2c(-c3cnccn3)n[nH]c2=S)c(Br)c1	0%	32µM*	-3%	-12%	-5%	u
CC1(C)CC/C(=C\c2ccc(Cl)cc2)C1(O)Cn1cncn1 (centres undefined)	x	x	x	x	x	-6%[157 µM]
C#CCN(C[C@@H]1[C@@H](OC(=O)NCc2ccccc2F)[C@@H](OC(=O)NCc2ccccc2F)Cn2c(=O)n(CCCCCC)c(=O)n21)S(=O)(=O)c1ccc(C)cc1	9%	x	-11%	-26%	-24%	1%
COc1cc(SC)ccc1C(=O)Nc1nc2ccccc2[nH]1	4µM*	-22%	5%	-22%	-15%	u
Cc1ccc2c(c1)COc1c3ccc(C(=O)NC(C)C)cc3nn1-2	-31%	-4%	-9%	-2%	u	0%
Cc1cccc2sc(NNC(=O)c3ccc(S(=O)(=O)N4CC(C)CC(C)C4)cc3)nc12 (centres undefined)	3%	2%	40%	28µM*	u	-15%

Screens as filed in PubChem BioAssay.
